# TDP1 cell CPT: growth inhibition of DT40 Tdp1-/-;hTDP1 cells with camptothecin (screen for TDP1 inhibitors); chicken DT40 Tdp1-/-;hTDP1 cells + 20 nM CPT, ATP luminescence, 48 h; Potency, µM (titrated, usually from 46.2 µM), for inactives: at the highest dose activity change, negative = growth inhibition, actives largely listed as inhibitors; hit rate 12% among 420,000; also: potency is read from the fitted curve at half-maximal effect; nearly all actives have a fitted effect of over 55% in size
#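 Chicken DT40 Tdp1-/- cells stably complemented with human TDP1 were seeded at 400 cells/well in medium containing 20 nM camptothecin, exposed to pin-transferred compounds, and grown at 37 °C for at least 48 hr. Viability was read as ATP luminescence.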
# HT1080 IDH1KD tx: HT-1080 IDH1 knockdown cell toxicity (counter line); HT-1080 IDH1 knockdown viability, ATP luminescence, 48 h; Potency, µM (highest dose often 46.1 µM), for inactives: top-dose activity, negative = toxicity, actives largely listed as cytotoxic; hit rate 2% among 360,000;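 also: potency is read from the fitted curve at half-maximal effect; 0% = DMSO wells and -100% = cell-free medium wells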
#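 Knockdown cells (IDH1KD HT-1080) received compounds 2 h after plating at 750 cells/well and were kept 48 h at 37 °C in 5% FBS RPMI. A CellTiter-Glo luminescence read gave % activity for curve fitting.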
# ELG1 DNA repair: blocks ELG1-dependent DNA repair in HEK293T cells. AID 504467. HEK293T ELG1-luciferase reporter, luminescence, 16 h; DNA damage induced by 5-fluorouridine. hit rate 2.3% among 330,000. Potency, µM (top dose mostly 46.1 µM), for inactives: at the highest dose activity change, negative = inhibition, usual class: inhibitors; also: potency is read from the fitted curve at half-maximal effect; nearly all actives have a fitted effect of over 55% in size
#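 Luminescence from the luciferase reporter, measured 30 min after ONE-Glo reagent at room temperature, was the read-out. Beforehand, 2,000 cells per well were exposed for 16 hr at 37 °C to 5-fluorouridine together with compound or vehicle.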
# IL1B secr inh: blocks inflammasome-driven IL-1 beta release; hit rate 4.7% among 360,000; activity change, % at 57.5 µM; THP-1 LPS/ATP IL-1B secretion, AlphaLISA, 16 h; active compounds read low; in the data active = activity change below about -50%; inconclusive = mostly about -30% to -49%
#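 Secreted IL-1B measured by AlphaLISA bead assay after 16 h compound exposure of THP-1 cells; compounds (final up to 57.5 uM) added 1 h before LPS (250 ng/mL) and ATP (1.25 mM) stimulation; lower signal means less secretion.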
# HT1080NT lethal: kills 2HG-producing HT-1080-NT fibrosarcoma cells | HT-1080-NT fibrosarcoma viability, CellTiter-Glo ATP luminescence, 48 h | Potency, µM (top dose mostly 46.1 µM), for inactives: top-dose activity, negative = less viability, most hits filed as cytotoxic | hit rate 1.6% among 360,000;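 also: NT is the 2HG producing partner of a matched IDH1 knockdown line; potency is read from the fitted curve at half-maximal effect; 0% = DMSO-treated cells and -100% = media-only wells without cells; nearly all actives have a fitted effect of over 55% in size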
#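 HT-1080-NT fibrosarcoma cells (2HG-overproducing), 750 cells/well in RPMI with 5% FBS, dosed after 2 h and incubated 48 h at 37C. CellTiter-Glo luminescence normalized to DMSO and no-cell wells; concentration-response curves fitted and classed.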
# TDP1 cell noCPT: qHTS for Inhibitors of human tyrosyl-DNA phosphodiesterase 1 (TDP1): qHTS in cells in absence of CPT; DT40 Tdp1-/- hTDP1 cells, no CPT, ATP luminescence, 48 h; Potency, µM (titrated, usually from 46.2 µM), for inactives: top-dose activity change, negative = growth inhibition, hits mostly inhibitors; hit rate 15% among 420,000; AID 686978, 2013; also: potency is read from the fitted curve at half-maximal effect; nearly all actives have a fitted effect of over 55% in size
#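 Chicken DT40 Tdp1-/- cells complemented with human TDP1, screened without camptothecin (DMSO vehicle only), 400 cells/well. Compounds pin-transferred, cells incubated at 37 °C for at least 48 hr. Growth read as ATP-dependent luminescence (CellTiter-Glo, 30 min at RT).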
# Starred values were filed as active, the others as inactive; ? = inconclusive; . = no result shown; ! = not confirmed by another sample. Compounds with a hit are over-represented: about 19% of the library has one in this group of screens. Unless noted, calls follow the shape of the dose curve; as a rule, active = well fitted curve in the direction sought with a large enough effect; inconclusive = small, poorly fitted or top-dose-only effect, or another doubt; inactive = no such curve, though single readings can be large; an effect the other way counts as inactive or inconclusive. Unless noted, % is scaled to controls: 0 for no effect and ±100 for the full control effect.
SMILES,TDP1 cell CPT,HT1080 IDH1KD tx,ELG1 DNA repair,IL1B secr inh,HT1080NT lethal,TDP1 cell noCPT
Cc1nn(-c2ccc(N3CCCC3)nn2)c(C)c1CCC(=O)NCc1ccccc1F,-16%,.,.,.,.,-28%
CC(C)C[C@H]1CN([C@@H](Cc2ccccc2)CN2CCC[C@H]2CN2C(=O)C(=O)NC[C@@H]2Cc2ccccc2)C(=O)C(=O)N1CCc1ccccc1,?,4%,.,-2,0%,?
Cc1coc2c1c(C)cc1oc(=O)c(CC(=O)NCc3ccc(Cl)cc3)c(C)c12,2%,.,.,.,.,?
CC(C)c1nc(SCC(=O)Nc2cccc(C(F)(F)F)c2)c2c(=O)n(C)c(=O)n(C)c2n1,4.6µM*,2%,?,0,13%,3.7µM*
Cc1ccc(N(C)S(=O)(=O)c2cccc(C(=O)OCC(=O)c3c(N)n(C)c(=O)n(C)c3=O)c2)cc1,?,-20%,16µM*,51,-24%,18µM*
CCN(C(=O)c1cccs1)c1nc(-c2ccc(OC)cc2)cs1,-3%,0%,?,-20,?,?
O=[N+]([O-])c1ccccc1S(=O)c1ccccc1[N+](=O)[O-],10µM*,?,.,219,21µM*,16µM*
COc1ccc(NS(=O)(=O)c2cc(NC(=O)C3=NN(c4ccccc4)C(=O)CC3)ccc2OC)cc1,?,-16%,?,-8,-19%,0.18µM*
CCCCNc1nc2c(c(=O)[nH]c(=O)n2C)n1CCCc1ccccc1,-16%,-1%,.,6,3%,-1%
O=C(NCCN1CCN(Cc2ccccc2)CC1)c1ccc(CS(=O)(=O)c2c(Cl)cccc2Cl)o1,?,-1%,.,9,0%,?
COc1ccc(CCNC(=O)CCc2c(C)nc3c4cccnc4nn3c2C)cc1OC,-12%,.,.,.,.,1%
Cc1cc(C(=O)CN2C(=O)NC3(CCCc4ccccc43)C2=O)c(C)n1Cc1cccs1 (stereo not given),16µM*,-17%,-22%,?,-21%,?
CCOC(=O)CN(C)Cc1cn[nH]c1-c1ccc2cc(OC)ccc2c1,16µM*,-16%,3%,-64*,-15%,13µM*
Cc1ccccc1OCc1n(CC(=O)OC2CC(C)CCC2C(C)C)c2ccccc2[n+]1C (stereo not given),10µM*,7.3µM*,12µM*,-97*!,16µM*,2.6µM*
Cc1cc(C)c(NC(=O)Cn2c(=O)n(Cc3ccc(C(=O)NCc4ccc5c(c4)OCO5)cc3)c(=O)c3ccccc32)c(C)c1,6.5µM*,.,.,.,.,7.3µM*
Cc1[nH][nH]c(=O)c1C(c1ccc(-c2ccc(F)cc2)o1)c1c(C)[nH][nH]c1=O,?,-29%,-1%,?,?,?
O=C(NCCc1ccccc1)C1CCCN1C(=O)Nc1ccc(Cl)cc1 (stereo not given),16µM*,0%,-9%,12,-10%,?
Cc1ccc(-n2nnnc2SCC(=O)c2ccc3c(c2)NC(=O)CO3)c(C)c1,?,-2%,-25%,6,2%,?
O=C(c1ccc2c(=O)n(Cc3ccc4c(c3)OCO4)c(=O)[nH]c2c1)N1CCN(c2ccccc2)CC1,7%,26%,0%,0,9%,19%
COc1ccc(N=c2nc(-c3ccccc3)n(-c3ccc(C)cc3)s2)cc1,4.5µM*,.,.,.,.,3.2µM*
N#C/C(=C\c1cccnc1)C(=O)Nc1cccc2ccccc12,?,21µM*,?,?,?,?
Cc1ccc(OC2CCN(C(=O)[C@H]3O[C@@H](n4ccc(=O)[nH]c4=O)[C@H](O)[C@@H]3O)CC2)cc1,-14%,15%,.,10,18%,?
COc1ccc2c(CNCc3cccs3)c(C(=O)O)n(Cc3ccc(F)cc3Cl)c2c1,7.3µM*,.,.,.,.,1.5µM*
Cc1cc(-c2nn(-c3ccccc3F)cc2CN2CCN(c3ccncc3)CC2)c(C)s1,?,?,-8%,-85*,21µM*,?
CCOC(=O)C1CCN(S(=O)(=O)c2cc3c4c(c2)CC(=O)N4CCC3)CC1,-10%,.,.,.,.,?
SMILES,TDP1 cell CPT,HT1080 IDH1KD tx,ELG1 DNA repair,IL1B secr inh,HT1080NT lethal,TDP1 cell noCPT
Cc1ccccc1NC(=O)N1CCCC1C(=O)NCc1cccs1 (stereo not given),-7%,2%,?,-19,-2%,-6%
Cc1ccc(NC(=O)CSc2ncc3c(n2)-c2ccccc2N(Cc2cccc(F)c2)S3(=O)=O)cc1F,-18%,.,.,.,.,-25%
Cc1ccc(Cl)cc1N1CCN(S(=O)(=O)c2c(C)[nH]c(C)c2C(=O)N2CCCCC2)CC1,16µM*,-25%,?,?,-12%,?
Cc1nn(C)cc1C(C)NC(=O)c1cc(COc2cccc3cnccc23)on1 (stereo not given),10µM*,?,18µM*,-13,-10%,?
COc1ccc(CC(=O)N(C)c2ccccc2)cc1S(=O)(=O)N1CCOCC1,-9%,-1%,.,-23,-5%,-19%
CC(=O)Nc1ccc(NC(=O)CCCc2c[nH]c3ccccc23)cc1,-11%,-11%,5%,-15,-1%,?
CCCCOCCCNC(=O)C[C@@H]1C[C@@]2(C(=O)OC)CCCCC=C2N(CCc2ccc(OC)c(OC)c2)C1=O,?,-2%,.,-2,-6%,?
COc1ccc([N+](=O)[O-])cc1NC(=O)CSc1nc(C)cc(C)n1,16µM*,-6%,5%,27,-8%,?
COc1cc(NS(C)(=O)=O)ccc1Nc1c2ccccc2nc2ccccc12,0.21µM*,16µM*,?,-105*,12µM*,0.13µM*
CC(=O)N1N=C(c2ccccc2)CC1c1cn(C)c2ccccc12 (stereo not given),?,-8%,?,?,0%,21µM*
C#CCN(C[C@@H]1[C@@H](OC(=O)NC2CCCC2)[C@@H](OC(=O)NC2CCCC2)CN(C(=O)OC(C)C)N1C(=O)OC(C)C)S(=O)(=O)c1ccc(C)cc1,?,-20%,.,-20,-8%,21µM*
COc1ccc(CSc2nc3ccncc3n2CC(=O)Nc2cc(C)cc(C)c2)cc1,?,.,.,.,.,16µM*
COC(=O)c1c(C)oc(C)c1S(=O)(=O)N(Cc1ccccc1)C(C)C,13µM*,-11%,-26%,2,-6%,16µM*
Cc1ccc(S(=O)(=O)N2[C@H](CC(=O)OCc3ccccc3)OC[C@@H]2C(C)C)cc1,21µM*,-16%,.,-22,-21%,23µM*
O=c1cc(-c2ccccc2)c2ccc3c(c2o1)CN(Cc1ccccc1)CO3,-14%,.,.,.,.,?
